Rows were chosen to be rich in hits. Some 12% of all compounds tested hit in one or more screens of this group.
JMJD2A Tudor inh: qHTS Assay for Inhibitors of JMJD2A-Tudor Domain; Lysine-specific demethylase 4A (Homo sapiens), O75164; AlphaScreen JMJD2A-Tudor / H3K4me3 peptide binding; Potency, µM (titrated, usually from 114 µM), for the others: top-dose activity change, negative = inhibition, usual class: inhibitors; 390,000 compounds, 4.4% hits; further: on the % scale 0 is the no-effect control and ±100 the full control effect; nearly all actives have a fitted effect of over 50% in size
Sfp inh: qHTS Assay for Inhibitors of Bacillus subtilis Sfp phosphopantetheinyl transferase (PPTase); 4'-phosphopantetheinyl transferase ffp (Bacillus subtilis), Q9F4F7; Potency, µM, for the others: largest response in the series, negative = inhibition, actives largely listed as inhibitors; Biochemical Sfp PPTase activity, qHTS; 310,000 compounds, 3.5% hits;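 further: the enzyme is Sfp with the accession as filed and its product quenches rhodamine fluorescence; 0% = enzyme reaction without inhibitor and -100% = no enzyme wells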
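Fluorescence-quenching assay: 15 nM Sfp-PPTase preincubated 15 min at room temperature with compound, then 5 uM rhodamine-CoA and 12.5 uM BHQ-2-labelled YbbR peptide added. Fluorescence (ex 525/em 598 nm) read at start and after 30 min; difference gives rate.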
BAZ2B inh: qHTS Assay for Inhibitors of BAZ2B; Bromodomain adjacent to zinc finger domain protein 2B (Homo sapiens), Q9UIF8; AID 504333, 2011; AlphaScreen BAZ2B-H3K14Ac peptide displacement; Potency, µM (titrated, usually from 114 µM), without a hit: at the highest dose activity change, negative = inhibition, hits mostly inhibitors; 360,000 compounds, 4.4% hits; further: on the % scale 0 is the no-effect control and ±100 the full control effect; nearly all actives have a fitted effect of over 60% in size
Target sequence (Q9UIF8 whole entry, looked up, the tested form may be a part): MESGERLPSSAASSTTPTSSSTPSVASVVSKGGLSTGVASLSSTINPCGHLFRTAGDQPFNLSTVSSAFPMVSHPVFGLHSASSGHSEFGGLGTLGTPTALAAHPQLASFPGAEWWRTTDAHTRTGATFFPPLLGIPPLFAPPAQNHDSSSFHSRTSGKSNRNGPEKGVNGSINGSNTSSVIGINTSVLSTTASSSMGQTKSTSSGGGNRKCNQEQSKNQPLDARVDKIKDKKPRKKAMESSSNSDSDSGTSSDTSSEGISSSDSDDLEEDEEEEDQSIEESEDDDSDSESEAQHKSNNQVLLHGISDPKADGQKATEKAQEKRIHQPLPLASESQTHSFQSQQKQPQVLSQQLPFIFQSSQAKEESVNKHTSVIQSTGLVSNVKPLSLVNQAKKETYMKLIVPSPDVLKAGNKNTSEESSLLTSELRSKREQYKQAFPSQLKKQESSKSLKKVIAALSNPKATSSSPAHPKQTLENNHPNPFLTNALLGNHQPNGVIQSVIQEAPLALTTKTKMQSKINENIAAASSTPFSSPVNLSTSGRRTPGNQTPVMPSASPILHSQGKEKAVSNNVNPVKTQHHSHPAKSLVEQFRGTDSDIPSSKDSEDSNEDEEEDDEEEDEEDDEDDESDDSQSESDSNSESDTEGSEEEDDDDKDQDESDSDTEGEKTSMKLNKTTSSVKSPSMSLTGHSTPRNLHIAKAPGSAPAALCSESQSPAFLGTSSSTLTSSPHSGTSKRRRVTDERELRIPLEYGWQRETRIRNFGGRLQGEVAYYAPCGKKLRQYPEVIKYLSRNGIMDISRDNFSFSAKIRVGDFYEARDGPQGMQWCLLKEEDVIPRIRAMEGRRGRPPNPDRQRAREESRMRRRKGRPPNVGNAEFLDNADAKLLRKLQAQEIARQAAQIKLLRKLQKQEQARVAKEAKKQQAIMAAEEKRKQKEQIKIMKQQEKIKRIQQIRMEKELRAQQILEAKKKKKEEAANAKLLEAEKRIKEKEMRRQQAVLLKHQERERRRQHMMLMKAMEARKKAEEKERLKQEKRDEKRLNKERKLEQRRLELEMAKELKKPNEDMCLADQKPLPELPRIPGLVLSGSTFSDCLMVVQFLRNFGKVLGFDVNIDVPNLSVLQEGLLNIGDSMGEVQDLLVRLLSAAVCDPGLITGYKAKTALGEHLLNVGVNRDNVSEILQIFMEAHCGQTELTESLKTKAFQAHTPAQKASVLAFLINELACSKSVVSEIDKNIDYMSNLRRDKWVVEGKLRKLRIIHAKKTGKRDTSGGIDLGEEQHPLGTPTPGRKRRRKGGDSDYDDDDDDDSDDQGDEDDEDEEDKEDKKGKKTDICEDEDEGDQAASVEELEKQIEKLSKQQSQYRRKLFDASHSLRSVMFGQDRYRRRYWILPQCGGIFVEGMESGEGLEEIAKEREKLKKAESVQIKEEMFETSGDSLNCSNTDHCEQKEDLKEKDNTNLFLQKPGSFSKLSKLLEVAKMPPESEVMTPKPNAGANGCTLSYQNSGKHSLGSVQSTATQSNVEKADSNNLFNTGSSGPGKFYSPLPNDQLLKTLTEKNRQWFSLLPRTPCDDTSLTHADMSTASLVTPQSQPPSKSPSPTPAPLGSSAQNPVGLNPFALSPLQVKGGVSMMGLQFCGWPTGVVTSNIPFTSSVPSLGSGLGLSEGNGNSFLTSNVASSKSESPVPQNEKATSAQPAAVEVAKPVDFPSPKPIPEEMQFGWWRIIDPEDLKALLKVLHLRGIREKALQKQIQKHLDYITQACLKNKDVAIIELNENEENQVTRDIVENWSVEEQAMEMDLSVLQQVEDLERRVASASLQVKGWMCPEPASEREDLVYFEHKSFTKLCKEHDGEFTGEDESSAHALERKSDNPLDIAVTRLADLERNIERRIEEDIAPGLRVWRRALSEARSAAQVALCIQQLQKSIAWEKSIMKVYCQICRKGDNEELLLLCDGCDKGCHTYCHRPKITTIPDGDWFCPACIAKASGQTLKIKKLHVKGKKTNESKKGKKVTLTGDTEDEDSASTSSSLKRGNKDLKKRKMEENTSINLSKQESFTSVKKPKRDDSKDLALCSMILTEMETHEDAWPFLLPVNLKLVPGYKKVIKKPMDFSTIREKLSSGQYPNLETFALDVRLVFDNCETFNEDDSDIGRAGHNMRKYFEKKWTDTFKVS
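Protein-peptide AlphaScreen: BAZ2B 50 nM, b-H3K14Ac 50 nM, 1x PBS pH 7.4 + 0.01% Tween-20. Preincubation 30 min RT; cpd 30 min RT (top 110 uM); beads 20 min RT, light-protected.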
HP1b binding inh: HTS for Inhibitors of HP1-beta Chromodomain Interactions with Methylated Histone Tails | 390,000 compounds, 0.56% hits | Chromobox protein homolog 1 (Homo sapiens), P83916 | AlphaScreen HP1-beta / biotin-H3K9me3 peptide binding | Potency, µM (top dose mostly 114 µM), without a hit: top-dose activity change, negative = inhibition, most hits filed as inhibitors; further: nearly all actives have a fitted effect of over 70% in size
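HP1-beta protein (50 nM final) preincubated 30 min at room temperature with biotinylated H3(1-18)K9me3 peptide (50 nM) in PBS pH 7.4, 0.01% Tween-20, then compound added for 30 min. AlphaScreen streptavidin donor/nickel chelate acceptor beads (10 ug/mL final), 30 min dark, luminescence read.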
G9a block: qHTS Assay for Inhibitors of Histone Lysine Methyltransferase G9a; G9a H3K9 monomethylation, AlphaScreen, 2 h; Histone-lysine N-methyltransferase EHMT2 (Homo sapiens), Q96KQ7; 350,000 compounds, 8.8% hits; Potency, µM (top dose mostly 102 µM), without a hit: at the top dose activity, negative = inhibition, actives largely listed as inhibitors; AID 504332, 2011; further: on the % scale 0 is the no-effect control and ±100 the full control effect; nearly all actives have a fitted effect of over 75% in size
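AlphaScreen detection with an anti-monomethyl H3K9 antibody quantified product after a 2 h room-temperature reaction containing 500 nM biotinylated H3K9 peptide, 20 µM SAM and 20 nM enzyme, which had been preincubated 15 min with compound.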
Numbers without * were called inactive; [ ] = dose if it differs, or a comment. The call rests on the fitted dose curve; in most records, active means well fitted curve in the direction sought with a large enough effect; inconclusive means small, poorly fitted or top-dose-only effect, or another doubt; inactive means no such curve, though single readings can be large; an effect the other way counts as inactive or inconclusive. Potency means the concentration at half of the fitted maximal effect.

Results for COc1ccc(CC(=O)NCc2nc3cccnc3n2Cc2ccc(C)cc2)cc1 ?
JMJD2A Tudor inh: -11.6%; BAZ2B inh: 3.2%; HP1b binding inh: 12.4%[57 µM]; G9a block: 6.1%[59 µM]

How did Cc1ccc(NC(=O)CCN2C(=O)c3ccccc3C2=O)cc1 do in these assays?
JMJD2A Tudor inh: inconclusive; Sfp inh: 12.9%; BAZ2B inh: -14.7%; HP1b binding inh: 11.5%; G9a block: 7.1%

What do the screens show for `C/C(=C\c1ccccc1)CN1CCN(c2cccc(Cl)c2)CC1`?
JMJD2A Tudor inh: 6.9%; Sfp inh: 8.7%; BAZ2B inh: 22.9%; HP1b binding inh: 67.5%; G9a block: 20.7%[59 µM]

How did N=c1c(S(=O)(=O)c2ccc(Cl)cc2)cc2c(=O)n3ccccc3nc2n1CCc1ccccc1 do in these assays?
Sfp inh: 25.1µM*; BAZ2B inh: -0.9%; G9a block: 41.3%

What do the screens show for `C=CCn1c(=O)c2c(nc3n2CCN3c2cccc(Cl)c2C)n(C)c1=O`?
JMJD2A Tudor inh: -12.5%; Sfp inh: 14.8%; BAZ2B inh: -6.3%; HP1b binding inh: 7.0%; G9a block: -8.7%

How did O=C(c1ccc(Cl)cc1)c1cnc(Nc2ccccc2Cl)s1 do in these assays?
JMJD2A Tudor inh: 1.5%; Sfp inh: -20.1%; BAZ2B inh: -4.3%; HP1b binding inh: 30.0%

Results for CN1CCN(c2ncc3nc(CCc4ccccc4)c(=O)n(Cc4cccs4)c3n2)CC1 ?
Sfp inh: 28.2µM*; G9a block: -6.7%[12.7 µM]

How did O=[N+]([O-])c1ccc(CNc2ccc(F)cc2)s1 do in these assays?
JMJD2A Tudor inh: inconclusive; Sfp inh: -29.5%; BAZ2B inh: 39.8µM*; HP1b binding inh: -21.2%; G9a block: 44.7µM*

What do the screens show for `COc1c(C)cc(S(=O)(=O)NCc2ccccn2)c(C)c1C`?
JMJD2A Tudor inh: 25.1µM*; Sfp inh: 4.0%; BAZ2B inh: 3.9%; HP1b binding inh: 30.8%; G9a block: -13.9%[0.501 µM]

How did Cc1nn(CC(=O)N2CCC(N3CCCCC3)CC2)c(=O)c2c1sc1ccccc12 do in these assays?
JMJD2A Tudor inh: -6.6%; Sfp inh: 13.8%; BAZ2B inh: -12.4%[57.1 µM]; HP1b binding inh: 7.4%[57 µM]; G9a block: 3.5%

What do the screens show for `O=C(c1csc(Nc2ccccc2Cl)n1)N1CCCC1`?
JMJD2A Tudor inh: -13.9%; Sfp inh: 79.4µM*; BAZ2B inh: 2.6%; HP1b binding inh: 20.8%; G9a block: inconclusive

Results for COc1ccc(NS(=O)(=O)c2ccc3nc(COc4cccc5ccccc45)[nH]c3c2)cc1 ?
JMJD2A Tudor inh: -26.8%; Sfp inh: -29.3%; BAZ2B inh: inconclusive; HP1b binding inh: -12.9%; G9a block: inconclusive

Results for COc1cccc(Cn2c(=O)n(-c3cccc(Cl)c3)c(=O)c3c4c(sc32)CN(C(C)=O)CC4)c1 ?
JMJD2A Tudor inh: -14.2%; BAZ2B inh: -22.6%; HP1b binding inh: 28.5%; G9a block: -6.8%[59 µM]

How did CC(C)(C)C1CCC2(CC1)NC(=S)N(c1ccccc1)N2 (centres undefined) do in these assays?
JMJD2A Tudor inh: -8.8%; Sfp inh: inconclusive; BAZ2B inh: -32.7%; HP1b binding inh: 46.2%; G9a block: 7.94µM*

What do the screens show for `Cc1cc(=O)n(CC(=O)O)c2ccccc12`?
JMJD2A Tudor inh: -6.1%; Sfp inh: 4.2%; BAZ2B inh: -5.7%; HP1b binding inh: 44.8%; G9a block: 2.1%

What do the screens show for `CCOCCCn1c(=S)[nH]c2cc(C(=O)NCCCN(CC)CC)ccc2c1=O`?
JMJD2A Tudor inh: -18.5%; Sfp inh: 1.5%; BAZ2B inh: -14.1%; HP1b binding inh: 26.9%; G9a block: 8.91µM*

What do the screens show for `Cc1ccc2c(c1)N(C(=O)NCc1ccccc1)CCO2`?
JMJD2A Tudor inh: -6.2%; BAZ2B inh: 2.7%; HP1b binding inh: 35.4%; G9a block: -14.2%[59 µM]

What do the screens show for `O=C1C(C=NCc2ccccn2)=C(O)c2ccccc21`?
JMJD2A Tudor inh: -7.4%; Sfp inh: -11.1%; BAZ2B inh: 89.1µM*; HP1b binding inh: 21.3%; G9a block: 4.1%

What do the screens show for `CCN(CC)S(=O)(=O)c1ccc(N)cc1`?
JMJD2A Tudor inh: -18.6%; Sfp inh: 14.9%; BAZ2B inh: -1.3%; HP1b binding inh: 37.2%; G9a block: 14.6%

How did Cc1cc(C)nc(SCC(=O)N/N=C/c2cccn2-c2ccc(O)cc2)n1 do in these assays?
JMJD2A Tudor inh: inconclusive; Sfp inh: -2.5%; BAZ2B inh: inconclusive; HP1b binding inh: -26.4%; G9a block: 39.8µM*

What do the screens show for `N#CC1=C(N)SC(N)=C(C#N)C1c1ccoc1`?
Sfp inh: -78.8%; BAZ2B inh: 25.1µM*; G9a block: 2µM*

How did CCCCn1nnnc1SCC(=O)Nc1ccc(F)cc1 do in these assays?
JMJD2A Tudor inh: -0.6%; Sfp inh: 7.3%; BAZ2B inh: 4.9%; HP1b binding inh: 56.1%; G9a block: 0.5%

How did COc1ccc(C(C)(C)C)cc1NC(=O)C1C2C=CC(C2)C1C(=O)O (centres undefined) do in these assays?
JMJD2A Tudor inh: -13.2%; Sfp inh: -26.2%; BAZ2B inh: -34.7%; HP1b binding inh: 17.0%; G9a block: 50.1µM*

Results for Cn1nnnc1SCC(=O)Nc1ccccc1Cl ?
JMJD2A Tudor inh: -8.8%; Sfp inh: 14.9%; BAZ2B inh: 9.6%; HP1b binding inh: 18.6%; G9a block: 4.3%

Results for COc1ccc(S(=O)(=O)Nc2c(C(=O)O)[nH]c3ccccc23)cc1 ?
JMJD2A Tudor inh: -26.7%; Sfp inh: 21.5%; BAZ2B inh: -17.8%; HP1b binding inh: 71.9%; G9a block: 44.7µM*

What do the screens show for `O=C(c1ccco1)N1CCN(C(c2ccccc2Cl)c2nnnn2Cc2cccs2)CC1` (centres undefined)?
JMJD2A Tudor inh: -18.3%[11.4 µM]; Sfp inh: -7.8%; BAZ2B inh: -32.4%; HP1b binding inh: -5.8%; G9a block: inconclusive

Bioassay records deposited in PubChem BioAssay by National Center for Advancing Translational Sciences (NCATS).
